Measurements from PubChem BioAssay (NCI).
Compounds without any hit were thinned out: in the full panel of roughly 79,000, 15% have a hit. A number with no mark means an inactive call. Activity calls are given as the source filed them. Cut-off read from the data, not from the text of the source: active = growth inhibition above about 70%; inactive = the rest.

Assays:
[1] = NCI Yeast Anticancer Drug Screen. Data for the rad50 strain (AID 155);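 note: 0% = growth of vehicle-only cultures of the same strain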; settings: S. cerevisiae rad50 strain growth inhibition; at 50.0 µM; stronger effect = higher value
Procedure, shortened: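 Yeast carrying a defined DNA repair defect were exposed to test compounds, and growth was compared with vehicle-treated controls to give percent inhibition.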

[2] = NCI Yeast Anticancer Drug Screen. Data for the mec2-1 strain (AID 157); settings: S. cerevisiae mec2-1 strain, at 50.0 µM, stronger effect = higher value
Procedure, shortened: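 Vehicle-treated cultures served as reference for growth inhibition of compound-exposed mec2-1 yeast.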

[3] = NCI Yeast Anticancer Drug Screen. Data for the sgs1 mgt1 strain (AID 161);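 note: 0% = growth of cultures given vehicle only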; settings: S. cerevisiae sgs1 mgt1 strain, at 50.0 µM, stronger effect = higher value
Procedure, shortened: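 Mutant yeast exposed to compound; growth scored against vehicle-only wells.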

[4] = NCI Yeast Anticancer Drug Screen. Data for the cln2 rad14 strain (AID 165);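 note: 0% = growth equal to vehicle treated cultures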; settings: S. cerevisiae cln2 rad14 strain, at 50.0 µM, stronger effect = higher value
Procedure, shortened: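 Each compound was tested on cln2 rad14 yeast. Inhibition of growth was calculated against vehicle-exposed controls.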

[5] = NCI Yeast Anticancer Drug Screen. Data for the bub3 strain (AID 167); settings: S. cerevisiae bub3 mutant strain, at 50.0 µM, stronger effect = higher value
Procedure, shortened: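 Compounds were applied to a genetically altered yeast strain carrying a cell-cycle control defect. Growth inhibition was scored against vehicle-treated controls.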

[6] = NCI Yeast Anticancer Drug Screen. Data for the mlh1 rad18 strain (AID 175); settings: S. cerevisiae mlh1 rad18 strain growth inhibition; at 50.0 µM; stronger effect = higher value
Procedure, shortened: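 Vehicle-treated cultures served as the reference for growth inhibition in a yeast strain carrying DNA damage repair alterations exposed to each compound.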

Structure (SMILES)	growth inhibition [1]	growth inhibition [2]	growth inhibition [3]	growth inhibition [4]	growth inhibition [5]	growth inhibition [6]
N#CC1(c2ccc(Cl)cc2)CCC1	11.7%	6.15%	19.8%	19.9%	27.5%	8.6%
OC(C/C(=N\Nc1ccccc1)c1ccc(Br)cc1)(C(F)(F)F)C(F)(F)F	67.2%	97% (active)	88.8% (active)	85.7% (active)	44.9%	96.5% (active)
O=C(/C=C/c1ccccc1)CC(=O)c1ccccc1.O=C(/C=C/c1ccccc1)CC(=O)c1ccccc1.[Cu]	-17.1%	-10.7%	-15.7%	-35.8%	-2.45%	-15.9%
NC(=O)c1cc2ccccc2c2ccccc12	0.65%	-23.8%	-15.6%	-33.3%	-1%	-3.85%
Cc1nc(N)nc2c1CCC(=O)N2	11.7%	7.6%	-3.1%	-37.6%	0.65%	1.7%
CC(C)CC(=O)Cc1ccccc1	18.8%	14.7%	19.2%	-52.7%	-2.2%	-0.2%
NC(=O)c1cn2ccccc2c1[N+](=O)[O-]	8.25%	27.6%	3.35%	-20.2%	2.8%	5.2%
c1ccc(-c2nc(-c3ccccc3SSc3ccccc3-c3nc(-c4ccccc4)nn3-c3ccccc3)n(-c3ccccc3)n2)cc1	-14.5%	-6.3%	0.8%	3.25%	-8.8%	18.9%
Nc1ccc(C(=O)Nc2ccccn2)cc1	-9.1%	-9.55%	-13.4%	-27.6%	3.1%	-2.55%
COc1ccc(/C=N/Nc2c([N+](=O)[O-])cc(C)cc2[N+](=O)[O-])cc1	35.1%	13.2%	16.3%	13%	11.8%	7.8%
O=C(Nc1cccc(Cl)c1Cl)Oc1ccc(Cl)cc1C(=O)c1ccccc1	-7.8%	-1%	-17.1%	4.5%	-12.9%	-27.4%
O=c1[nH]c2c([N+](=O)[O-])cc(Cl)cc2nc1/C=C(\O)c1cccnc1	18.4%	0.7%	33.8%	36.2%	4.25%	45.1%
CC(C)C1=CC(=Nc2ccc(N(C)C)cc2)C=CC1=O	-1.35%	6.4%	9.5%	-29.2%	18%	-13.1%
Cc1ccc(N=Nc2ccc(C)cc2NC(=O)c2ccc(Cl)c(Cl)c2)cc1	-9.6%	-11.2%	-12%	-13.1%	7.8%	-20.4%
CN(C)CCCC1c2ccccc2Oc2ccc(C(F)(F)F)cc21 (stereo not given)	-9.45%	-28.4%	-11.9%	-25.1%	41.9%	31.2%
COc1cc(NS(=O)(=O)c2ccccc2)c2nc3ccc(Cl)cc3nc2c1	3.6%	-8.4%	-25.1%	3.3%	-7.25%	12.3%
CC(=O)C(CCN(C)C)c1ccc2c(c1)CCc1ccccc1-2 (stereo not given)	13.3%	5.65%	19.4%	-8.45%	13.3%	27.6%
CCOC(=O)c1oc2ccc(OC)c3c2c1CCC3	2.8%	-1%	6.3%	15.4%	11.6%	19.6%
CCCCCCSc1ccc([N+](=O)[O-])cc1[N+](=O)[O-]	4.95%	-6%	-10.6%	-6.8%	24.9%	-21.1%
ClC/C=C/COC1CCCCO1 (stereo not given)	6.8%	-8.55%	-8.5%	-13.8%	-7.6%	-8.9%

Structure (SMILES)	growth inhibition [1]	growth inhibition [2]	growth inhibition [3]	growth inhibition [4]	growth inhibition [5]	growth inhibition [6]
O=C(C[N+]12CN3CN(CN(C3)C1)C2)c1ccc(-c2ccccc2)cc1	65.7%	34.2%	53.2%	21.1%	39.2%	45.6%
Nc1ccccc1SC1CC(=O)N(c2ccc(Br)cc2)C1=O (stereo not given)	13.2%	3.4%	2.75%	10.8%	26.6%	12.3%
CCOC1(c2ccccc2)OC(=O)c2ccccc21 (stereo not given)	18.9%	3.15%	9.8%	16.7%	2.4%	11.7%
COc1cc(/C=C/c2ccc(/C=C/c3cc(OC)c(OC)c(OC)c3)cc2)cc(OC)c1OC	11.2%	-5.65%	-29.9%	1.8%	-8.75%	-9.9%
c1ccc(NCNC2Nc3ccccc3N2)cc1	-25.9%	-13.2%	12.3%	-3.35%	-20.6%	11.6%
CNC(=O)C1NCCc2cc(OC)c(OC)cc21 (stereo not given)	21.9%	-22%	20.7%	13.2%	10.4%	20.6%
CSc1ccc(NC(=O)Nc2cccc(C)c2C)cc1	1.75%	27.1%	27.8%	-7.2%	27.6%	15.3%
CC(=O)Nc1ccc(S(=O)(=O)N/N=C/c2ccc3c(c2)OCO3)cc1	4.85%	-20.2%	2.55%	2.15%	-33.7%	-20.5%
CC(=O)NC1=NC(=O)/C(=C/c2ccc(/C=C3/C(=O)N=C(NC(C)=O)N3C)cc2)N1C	-20.6%	11%	14.4%	35.6%	-9.05%	-27.2%
OC1CSc2ccccc2-n2cccc21 (stereo not given)	25.8%	6.4%	21.8%	32.9%	6.75%	16.4%
Nc1nc(Sc2ccccn2)ccc1[N+](=O)[O-]	0.25%	-12.8%	-2.1%	-27.1%	-12.1%	-6.45%
N#CCCN(CCC#N)c1ccc(C=O)cc1	20.3%	8.05%	17.2%	-4.25%	26.6%	13.6%
O=C([CH-]C(=O)C(F)(F)F)c1ccccc1.O=C([CH-]C(=O)C(F)(F)F)c1ccccc1.O=C([CH-]C(=O)C(F)(F)F)c1ccccc1.[Ru+3]	-11.2%	-13.8%	-11.5%	-22.7%	9.8%	4.75%
CCc1c(O)nc(Nc2nc3ccccc3[nH]2)[nH]c1=O	-34.4%	-21.8%	-21.4%	-23.5%	-33%	-56.5%
CC(=O)SCCCCl	-9.25%	2.1%	11.2%	-1.25%	8.25%	-11.3%
CCCCCCCCCCCCOC1OC(COC(C)=O)C(OC(C)=O)C(OC(C)=O)C1OC(C)=O (stereo not given) (tested in a mixture with another compound)	-7.9%	-15.4%	-15.6%	-22.2%	-2.45%	-14.4%
CC1(C)CCC[C@@]2(C)C1C[C@H](O)[C@@]1(C)O[C@@](C)([C@H](O)CO)CCC21 (stereo not given in full)	28.6%	33%	56%	69.1%	29.2%	70.9% (active)
O=CN(Cc1cnccn1)Cc1cnccn1	-2.8%	7.3%	-6.75%	-33.1%	7%	-14.2%
O=C1CCC2CCC1C2 (stereo not given)	10.1%	-16.6%	-41.3%	15.8%	-36.7%	-28.3%
Cc1ccc(NC(=O)CSc2nnc(Cc3ccccc3)o2)cc1	-15.4%	-4.35%	-18.5%	-20.1%	-3.65%	-25.6%
